TbREL1 inh – TbREL1 inhibition, primary screen; P86926; TbREL1 RNA ligation, FRET fluorescence; inhibition, % at 9.66 µM; hit rate 0.49% among 89,000;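 active = inhibition above the mean inhibition across all screened compounds plus 3 SD, cut at about 11% in these data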;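 note: 0% = plate median of test wells and 100% = NSC42067 control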
TbREL1 confirm – TbREL1 inhibition, confirmation; hit rate 37% among 390; shares compounds with TbREL1 inh; AID 1117282; inhibition, % at 9.66 µM; TbREL1 RNA ligation, FRET fluorescence;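 active = mean inhibition across replicates above a set limit taken from the earlier primary screen, cut at about 11% in these data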;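 note: 0% = REL1 with substrate and DMSO and 100% = REL1 plus control inhibitor NSC42067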
The depositor's hits bear a star. Many of the other results were omitted from the sample, so hits are more common in it than they were.

What do the screens show for `Cc1cc(N2CCNC[C@H]2C)ccc1N1CCN[C@@H](C)C1`?
TbREL1 inh: -1

How did CCOC(=O)CNC(=O)N1Cc2ccc(Br)cc2-n2nncc2C1 do in these assays?
TbREL1 inh: 7

What do the screens show for `COc1ccc(-c2ccc3c(c2)CN(c2cccc(Cl)c2)Cc2cnnn2-3)cc1`?
TbREL1 inh: 15*; TbREL1 confirm: 5

How did Cc1ccccc1-c1ccc2c(c1)CNCc1cnnn1-2 do in these assays?
TbREL1 inh: -2

What do the screens show for `CC12CCC(=O)C=C1CCC1C2CCC2(C)C(O)(C(=O)CO)CCC12O` (stereo unspecified)?
TbREL1 inh: 1

How did Cc1cc(O)c2c(c1)C(=O)[C@@]13C(=C2O)C(=O)[C@H]2C(O)[C@@H]1[C@H]1C(O)[C@@H]3C(=O)C3=C(O)c4c(O)cc(C)cc4C(=O)[C@@]312 (stereo partly specified) do in these assays?
TbREL1 inh: 32*; TbREL1 confirm: 63*

What do the screens show for `Clc1cccc(N2Cc3cc(N4CCOCC4)ccc3-n3nncc3C2)c1`?
TbREL1 inh: -1

Results for O=C(NC1CC1)c1cn(Cc2ccccc2)nc1-c1ccccc1 ?
TbREL1 inh: -1

What do the screens show for `CC1C(OC(=O)CCC(=O)NC(C)(C)CO)O[C@H]2OC3(C)CC[C@H]4[C@H](C)CCC1C24OO3` (stereo partly specified)?
TbREL1 inh: -3

How did CN1C(=O)[C@@]23C[C@]4(c5c[nH]c6ccccc56)c5ccccc5N(S(=O)(=O)c5ccccc5)[C@@H]4N2C(=O)[C@@H]1SS3 do in these assays?
TbREL1 inh: 5

How did Cc1ccccc1CN1Cc2cnnn2-c2ccccc2C1C#N (stereo unspecified) do in these assays?
TbREL1 inh: 11*; TbREL1 confirm: 4

What do the screens show for `O=C(CNC(=O)OCc1ccccc1)NC(Cc1ccccc1)P(=O)(Oc1ccccc1)Oc1ccccc1` (stereo unspecified)?
TbREL1 inh: 0

How did COC(=O)[C@@]1(O)c2c(oc3cccc(O)c3c2=O)C=C[C@H]1O do in these assays?
TbREL1 inh: -1

Results for CC(c1ccccc1)n1cc(C(=O)NC2CCCC2)nn1 (stereo unspecified) ?
TbREL1 inh: -2

Results for CC(C)(C)C(=O)N1Cc2cc(-c3cccc(F)c3)ccc2-n2nncc2C1 ?
TbREL1 inh: -2

Assay outcomes deposited in PubChem by The Scripps Research Institute Molecular Screening Center.
